Assay results published in PubChem BioAssay (NCI).
Compounds without any hit were thinned out: in the full panel of roughly 83,000, 20% have a hit.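 Results are percent growth after 48 hours of single-concentration exposure. 100 means growth as in untreated cells, lower positive values show inhibition; negative values down to -100 show cell death.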 A number with no mark means an inactive call. Active and inactive are the calls of the source. How the source made its calls: active means growth percent below 10; inactive means the rest.

test system: MDA-MB-468 breast; experiment: NCI-60 one-dose screen, 48 h (100 = growth as untreated, 0 = no growth, -100 = all killed); settings: 10 µM unless noted

Compound	growth
Nc1ccc2c(c1)Cc1cc(N)c(Br)cc1-2	81.9%
Cc1n[nH]c(=O)n(/N=C\c2c[nH]c3ccccc23)c1=O	106%
O=S1(=O)OC(c2ccc(O)c(Cl)c2)(c2ccc(O)c(Cl)c2)c2ccccc21	114%
COc1ccc(C(=O)c2c(N)c(C#N)cn2-c2ccccc2OC)cc1	31%
CC1=Nc2cnc(Nc3ccc(OCCN4CCCC4)cc3)nc2Nc2ccccc21	57%
COc1cc(CO)cc2cc3ccccc3nc12	40.8%
Cn1cc(-c2csc(-c3c[nH]c4ccccc34)n2)c2cnccc21	-20.8% (active)
COc1ccc(-c2cc(C(=O)Nc3nc4cc(C)c(C)cc4s3)nc3cc(-c4ccccc4)nn23)cc1OC	109%
Cn1cnc2c(F)c(Nc3ccc(Br)cc3F)c(C(=O)NOCCO)cc21	97.3%
O=C([O][Sn]([O]C(=O)c1ccccn1)([c]1ccccc1)[c]1ccccc1)c1ccccn1	-23.8% (active)
O=C(Nc1sc2c(c1C(=O)O)CCCC2)c1cccc(C(F)(F)F)c1	68.2%
O=C(Nc1cccc(Cl)c1)Nc1ncc(CCNc2ncnc3ccsc23)s1	6.87% (active)
O=C(COC(=O)[C@H](C[Se][Se]C[C@H](NC(=O)c1ccc(Br)cc1F)C(=O)OCC(=O)c1ccc(F)cc1)NC(=O)c1ccc(Br)cc1F)c1ccc(F)cc1	-79.5% (active)
COc1ccc(CCNC(=S)NN)cc1OC	128%
COc1ccc2c(CCCC(c3ccccc3)c3ccccc3)c3[n+](cc2c1OC)CCc1cc2c(cc1-3)OCO2	-73% (active)
CN1C(=O)/C(=C/c2ccc(C(=O)Nc3ncc(Cc4ccc(F)cc4)s3)cc2)SC1=S	25.2%
O=C(NCc1cccc(C(F)(F)F)c1)[C@H](CCC(=O)N1CCN(C2CCCCC2)CC1)N1C(=O)[C@@H](N2C(=O)OC[C@@H]2c2ccccc2)[C@H]1/C(Cl)=C/c1ccccc1	-5.16% (active)
CSc1nc2c(c(=O)[nH]1)C(c1ccc(C)cc1)C=C(C(=O)O)N2 (stereo not given)	114%
CSc1nc(-c2cccc(NC(=O)CCl)c2)c(C#N)c(=O)n1C	-4.77% (active)
C=C(C)[C@@H]1CC[C@]2(C(=O)O)CC[C@]3(C)[C@H](CC[C@@H]4[C@@]5(C)C[C@@H](CC#Cc6ccc(C(C)=O)s6)[C@H](O)C(C)(C)[C@@H]5CC[C@]43C)[C@@H]12	63.4%

Compound	growth
CCOc1ccc2c(c1)/C(=C\C=C\C1CC(C)C3CC(OCC)CCC3N1CC)CC(C)N2CC (stereo not given)	-37.3% (active)
c1ccc(CCNc2ncnc3[nH]ncc23)cc1	70.9%
Fc1ccc(CNCCNc2ncnc3c2cnn3-c2ccccc2)cc1	81.4%
CN1CCN(c2ccc(Nc3nc(NCCCNS(=O)(=O)c4ccc(F)cc4)c4sccc4n3)cc2)CC1	25.9%
NS(=O)(=O)c1ccc(N/C=C/C(=O)c2cc3ccccc3oc2=O)cc1	90.4%
CCN(CC)c1ccc(/C=N/NC(=O)c2ccccc2Nc2ccnc(C(F)(F)F)c2)c(O)c1	24.7%
CC(=O)c1nnn(-c2c(C(=O)n3nc(C)cc3C)sc(=S)n2-c2ccccc2)c1C	96.8%
Clc1ccc(Cl)c(N=Cc2ccc3c(c2)OCO3)c1	113%
Cc1ccccc1NC(=O)N/C(N)=N/c1nc(C)c(C)s1	-7.08% (active)
CS(=O)(=O)c1nccc(-c2c(-c3cccc(O)c3)nc3sccn23)n1	60.1%
CCc1ccccc1C(=O)N(CC)CC	116%
CC(=O)C1=C(O)C=C2Oc3c(C(=O)/C=C/c4cc(Cl)cc(Cl)c4)c(O)c(C)c(O)c3[C@]2(C)C1=O	-41.7% (active)
COc1ccc(-c2cc(/C=C/C(=O)c3ccc(OC)c(OC)c3)[nH]n2)cc1	21.4%
CN1CCN(CCCOC(=O)c2c3c(n4ccccc24)C(=O)c2ncccc2C3=O)CC1	43.7%
O=CNCCc1ccccc1	97.8%
O=C(CCCCNC(=O)c1cc(=O)c(O)co1)Nc1ccccc1	35%
COc1ccc(/C=c2\c(=O)n(-c3ccccc3)c3nn4c(=O)c(=O)[nH]nc4n23)cc1	112%
N#Cc1c2c(nn(-c3ccccc3)c1=O)C(O)=C([N+](=O)[O-])C(c1ccccc1)C2 (stereo not given)	64.1%
O=C1NC(=O)c2c1c1c3ccccc3[nH]c1c1oc3ccc(F)cc3c21	8.7% (active)
OC1CCCc2ccccc21 (stereo not given)	97.4%
